Data on nine molecules can be found in PubChem BioAssay (NCATS).

Each structure is given as a SMILES string. Records with an inconclusive call do not appear. The source made the active and inactive calls. Calls come from the whole dose curve; as a rule, active = well fitted curve in the direction sought with a large enough effect; inconclusive = small, poorly fitted or top-dose-only effect, or another doubt; inactive = no such curve, though single readings can be large; an effect the other way counts as inactive or inconclusive.

Experiment [1] is described as follows: Primary qHTS for inhibitors of nuclear receptor binding SET domain protein 2 (NSD2) in an isogenic RCH-ACV NSD2 p.E1099K mutant (9B) (AID 1645876). Note: potency is the fitted concentration of half-maximal effect; nearly all actives have a fitted effect of over 70% in size. On the technique in general: qHTS replaces the single test concentration by a dilution series.
Experiment [2] is described as follows: Primary qHTS for inhibitors of nuclear receptor binding SET domain protein 2 (NSD2) in an RCH-ACV wild type WT cells (2C) (AID 1645877). Note: nearly all actives have a fitted effect of over 70% in size. Note: potency is the fitted concentration of half-maximal effect.
Experiment [3] has as its target N-terminal Xaa-Pro-Lys N-methyltransferase 1 (Homo sapiens) (UniProt Q9BV86). In words: Confirmatory qHTS for Inhibitors of N-terminal methyltransferase 1 (NTMT1): MTaseGlo Assay (AID 1645874).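 Note: luminescence from SAH made as NTMT1 methylates SPKRIA peptide using SAM; series mostly up to about 100 µM; nearly all actives have a fitted effect of over 65% in size.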 In short, it runs like this: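 SPKRIA peptide at 1 uM was methylated by 125 nM NTMT1 using 100 uM SAM over 30 min at room temperature, following a 15 min compound preincubation. Product SAH was detected luminescently.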

Experiment [4] deals with Rap guanine nucleotide exchange factor 3 (Homo sapiens) (UniProt O95398). In words: Confirmatory qHTS for antagonist of cAMP-regulated guanine nucleotide exchange factor 3 (EPAC1) (AID 1645880). Note: nearly all actives have a fitted effect of over 55% in size. Note: potency is the fitted concentration of half-maximal effect. In short, it runs like this:
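Released BODIPY-GDP fluoresces less than Rap1-bound BODIPY-GDP; the signal is followed at 480/540 nm at 5-min intervals over 30 min, after 5 min at room temperature. Reactions contain 100 nM EPAC1, 250 nM RAP1B-BODIPY-GDP and 50 uM GDP; results are normalized to ATA and DMSO.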

For experiment [5] the target is unchanged. In words: Confirmatory qHTS for agonist of cAMP-regulated guanine nucleotide exchange factor 3 (EPAC1) (AID 1645881).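 Note: EPAC1 catalysed release of BODIPY-GDP from Rap1B seen as fluorescence loss; nearly all actives have a fitted effect of over 75% in size.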
In experiment [6] the target is Rap guanine nucleotide exchange factor 4 (Homo sapiens) (UniProt Q8WZA2). In words: Confirmatory qHTS for agonist of cAMP-regulated guanine nucleotide exchange factor 4 (EPAC2) (AID 1645884).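 Note: nucleotide exchange releases bodipy-GDP from Rap1 and this lowers its fluorescence; nearly all actives have a fitted effect of over 65% in size.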
Sequence of Rap guanine nucleotide exchange factor 4 (Homo sapiens) (Q8WZA2 whole entry, looked up): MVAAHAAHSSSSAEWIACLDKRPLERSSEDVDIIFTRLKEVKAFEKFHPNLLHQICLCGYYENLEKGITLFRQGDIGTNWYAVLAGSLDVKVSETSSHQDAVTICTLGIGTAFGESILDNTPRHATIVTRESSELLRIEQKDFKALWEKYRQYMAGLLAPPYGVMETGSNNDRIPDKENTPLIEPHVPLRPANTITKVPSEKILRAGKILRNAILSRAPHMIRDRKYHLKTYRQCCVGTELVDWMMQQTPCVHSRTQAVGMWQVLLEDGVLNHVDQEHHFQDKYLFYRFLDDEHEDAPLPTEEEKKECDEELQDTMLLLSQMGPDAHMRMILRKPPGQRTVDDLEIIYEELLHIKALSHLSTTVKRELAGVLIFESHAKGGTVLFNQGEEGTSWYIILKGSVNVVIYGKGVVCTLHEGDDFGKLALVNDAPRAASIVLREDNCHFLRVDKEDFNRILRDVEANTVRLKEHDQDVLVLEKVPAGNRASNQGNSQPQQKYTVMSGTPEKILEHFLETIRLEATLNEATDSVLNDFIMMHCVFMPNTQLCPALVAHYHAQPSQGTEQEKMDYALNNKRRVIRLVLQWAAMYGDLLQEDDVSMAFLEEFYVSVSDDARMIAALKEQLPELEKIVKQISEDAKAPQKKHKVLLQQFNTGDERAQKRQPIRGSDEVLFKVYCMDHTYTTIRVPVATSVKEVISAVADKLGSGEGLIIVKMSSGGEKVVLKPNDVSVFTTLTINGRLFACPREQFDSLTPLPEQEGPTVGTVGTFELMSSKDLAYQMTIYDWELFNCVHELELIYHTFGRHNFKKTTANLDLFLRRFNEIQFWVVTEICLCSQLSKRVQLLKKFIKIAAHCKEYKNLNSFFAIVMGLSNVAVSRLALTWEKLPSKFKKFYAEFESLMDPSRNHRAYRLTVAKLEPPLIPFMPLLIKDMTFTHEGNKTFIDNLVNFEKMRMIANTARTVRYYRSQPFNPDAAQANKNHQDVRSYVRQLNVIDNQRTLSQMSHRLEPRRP
For experiment [7] the target is unchanged. In words: Confirmatory qHTS for antagonist of cAMP-regulated guanine nucleotide exchange factor 4 (EPAC2) (AID 1645885). Note: nearly all actives have a fitted effect of over 25% in size.

Sequence of Rap guanine nucleotide exchange factor 3 (Homo sapiens) (O95398 whole entry, looked up): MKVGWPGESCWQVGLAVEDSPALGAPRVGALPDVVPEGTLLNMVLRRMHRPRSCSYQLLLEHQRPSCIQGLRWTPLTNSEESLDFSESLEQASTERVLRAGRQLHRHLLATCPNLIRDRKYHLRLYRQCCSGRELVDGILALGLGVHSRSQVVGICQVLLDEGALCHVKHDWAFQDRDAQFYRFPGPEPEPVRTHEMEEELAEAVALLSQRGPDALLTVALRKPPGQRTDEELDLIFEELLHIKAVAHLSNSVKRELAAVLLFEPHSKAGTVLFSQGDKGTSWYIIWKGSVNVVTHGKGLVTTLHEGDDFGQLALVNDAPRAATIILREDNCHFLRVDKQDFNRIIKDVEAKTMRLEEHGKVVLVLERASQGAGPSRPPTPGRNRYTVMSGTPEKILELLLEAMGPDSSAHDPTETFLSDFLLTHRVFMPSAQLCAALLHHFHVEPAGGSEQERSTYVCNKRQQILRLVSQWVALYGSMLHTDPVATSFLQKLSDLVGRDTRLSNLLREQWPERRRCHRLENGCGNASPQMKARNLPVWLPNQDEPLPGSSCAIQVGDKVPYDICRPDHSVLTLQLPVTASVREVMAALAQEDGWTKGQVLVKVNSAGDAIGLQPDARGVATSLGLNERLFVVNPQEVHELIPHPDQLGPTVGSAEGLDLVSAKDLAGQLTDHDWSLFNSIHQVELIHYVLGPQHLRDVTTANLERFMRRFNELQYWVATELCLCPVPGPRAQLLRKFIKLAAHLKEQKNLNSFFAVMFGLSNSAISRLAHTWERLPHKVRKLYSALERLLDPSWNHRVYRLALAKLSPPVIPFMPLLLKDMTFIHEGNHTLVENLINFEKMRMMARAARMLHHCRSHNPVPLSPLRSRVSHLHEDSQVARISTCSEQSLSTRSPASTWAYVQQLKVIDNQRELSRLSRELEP
Sequence of N-terminal Xaa-Pro-Lys N-methyltransferase 1 (Homo sapiens) (Q9BV86 whole entry, looked up): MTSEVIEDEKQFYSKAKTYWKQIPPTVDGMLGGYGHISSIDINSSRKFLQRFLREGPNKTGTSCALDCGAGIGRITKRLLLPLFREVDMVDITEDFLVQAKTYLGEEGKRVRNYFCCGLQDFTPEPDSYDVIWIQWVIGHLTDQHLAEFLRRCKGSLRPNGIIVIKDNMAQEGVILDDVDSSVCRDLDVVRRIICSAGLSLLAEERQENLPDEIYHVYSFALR

For the molecule `C=C1CC2OC(=O)C(=C)C2C(OC(=O)/C(C)=C\C)CC2(C)OC1=CC2=O` (configuration not stated), the Potency in experiment [1] was 2.01 µM (active); in experiment [2], 1.01 µM (active).
The matching figures for `CC(=O)O[C@@H]1CC[C@@]2(C)[C@H](CC[C@@H]3[C@@H]2C[C@H](OC(C)=O)[C@]2(C)[C@@H](C(C)=O)CC[C@@H]32)C1`: 23 µM (active) and 23 µM (active).
The matching figures for `COC(=O)CC1OC(C)C2=C(O)c3c(O)cccc3C(=O)C23OC13` (configuration not stated): 2.84 µM (active) and 2.01 µM (active).
With `C=C1CC(=O)C2OC2(C)CC2OC(=O)C(=C)C2C(O)C1OC(=O)/C(C)=C\C` (configuration not stated), the Potency in experiment [1] is 3.19 µM (active); in experiment [2], 2.01 µM (active).
On to `O=C([C@@H]1CCCN(c2ccc3[nH]c(C4(n5cc(Cl)cn5)CC4)nc3n2)C1)N1CCCC1`, for which the Potency result in experiment [3] and in experiment [2] was “inactive” each time.
With `CC(=O)O[C@@]12CO[C@@H]1C[C@H](O)[C@@]1(C)C(=O)[C@H](O)C3=C(C)[C@@H](OC(=O)[C@H](O)[C@@H](NC(=O)OC(C)(C)C)c4ccccc4)C[C@@](O)([C@@H](OC(=O)c4ccccc4)C12)C3(C)C` (some centres not stated), the Potency in experiment [1] was 0.004 µM (active); in experiment [2], 0.0032 µM (active).
On the same counts, the results for `C=C1C(=O)O[C@@H]2C(OC(=O)/C(C)=C\C)/C(C)=C\C(=O)/C=C(\C)C[C@H](O)[C@@H]12` (some centres not stated) are 2.26 µM (active) and 1.6 µM (active).
Regarding `CC(=O)S[C@@H]1CC2=CC(=O)CC[C@]2(C)[C@H]2CC[C@@]3(C)[C@@H](CC[C@@]34CCC(=O)O4)[C@H]12`, the Potency result in experiment [4] and in experiment [7] was “inactive” throughout. Further, the call in experiment [5] and in experiment [6] was inactive.
As to `C[C@]12CC[C@@H]3c4ccc(OS(=O)(=O)O)cc4CC[C@H]3[C@@H]1CCC2=O`, in experiment [4], the Potency is 8.49 µM (active). The result in experiment [5] and in experiment [6] was inactive. In experiment [7], the Potency entry is “inactive”.
